ALR H2O2 inh: inhibitors of human ALR sulfhydryl oxidase, primary screen, biochemical, H2O2 detection, HRP-luminol luminescence, single point; 290,000 compounds, 3.8% hits; inhibition, % (concentration not given with the values); FAD-linked sulfhydryl oxidase ALR (Homo sapiens), P55789; purified ALR, DTT oxidation;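 active = mean replicate inhibition above about 79%, with every replicate also reaching it, limit read from the data; inconclusive = only one of the two criteria met; inactive = mean below limit and not every replicate reaching it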
Target sequence (P55789 whole entry, looked up): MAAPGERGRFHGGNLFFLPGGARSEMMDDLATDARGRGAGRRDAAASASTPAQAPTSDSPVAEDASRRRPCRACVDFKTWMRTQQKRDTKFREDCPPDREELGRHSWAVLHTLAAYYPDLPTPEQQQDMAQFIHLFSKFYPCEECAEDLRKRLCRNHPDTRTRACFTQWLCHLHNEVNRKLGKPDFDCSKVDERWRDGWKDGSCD
HDAC3 inhib: HDAC3 deacetylase inhibitors, primary screen, biochemical, fluorescence, cell-free homogeneous; recombinant HDAC3, fluorogenic peptide/trypsin coupled; inhibition, % at 8.3 µM; 320,000 compounds, 0.15% hits; in the data active = inhibition above about 26%, passing the limit was not always enough; inconclusive = no clear call, values can overlap the other calls
Efflux pump inh: inhibitors of Candida efflux pumps in yeast, primary screen, S. cerevisiae, Nile Red, multiplex; S. cerevisiae Candida pump triplex; inhibition, % at 10 µM; 330,000 compounds, 0.44% hits;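 active = plate passing quality check with inhibition over a set limit, or well fluorescence over plate mean plus 4 SD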;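 note: Nile Red retained in pooled yeast measured as flow cytometry median fluorescence; 0% = buffer negative control and 100% = Enniatin B positive control; higher means more Nile Red kept so more efflux inhibition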
Rtt109 HAT inh: inhibitors of C. albicans Rtt109/Vps75 HAT, primary screen, biochemical, ThioGlo CoA-SH fluorescence, plate reader; purified Rtt109/Vps75, 4 h; Histone acetyltransferase RTT109 (Candida albicans (strain SC5314 / ATCC MYA-2876)), …; inhibition, % at 34.9 µM; 330,000 compounds, 0.16% hits; AID 540336, 2011;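 active = inhibition of at least 50% in every replicate; inconclusive = best replicate reaches 50% inhibition but some replicates fall short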
GRK2 inh: compounds blocking aptamer binding on GRK2 – biochemical, human GRK2, bead flow cytometry, HTS, primary screen; Beta-adrenergic receptor kinase 1 (Homo sapiens), P25098; FAM-aptamer displacement from GRK2; inhibition of aptamer binding, % at 10 µM; 330,000 compounds, 0.59% hits; AID 488847, 2010;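 active = inhibition of aptamer binding above 40%, roughly 3 SD of noise, on plates passing a quality check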;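 note: median bead fluorescence of bound FAM aptamer so fluorescent compounds give negative values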
Rce1 inhib: yeast Rce1p protease inhibitors, primary screen, biochemical, fluorescence, cell-free homogeneous. 290,000 compounds, 0.27% hits. calls only. yeast membranes, quenched prenylated peptide cleavage fluorescence. AID 2563, 2010. CAAX prenyl protease 2 (Saccharomyces cerevisiae (strain ATCC 204508 / S288c)), Q03530;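 active = fall in fluorescence gain of 50% or more versus controls, with final raw signal at or below 3038400; inconclusive = same 50% fall but final raw signal above 3038400; inactive = fall in fluorescence gain under 50%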;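 note: plate controls were neutral control wells for no effect and wells lacking membranes for full effect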
Target sequence (Q03530 whole entry, looked up): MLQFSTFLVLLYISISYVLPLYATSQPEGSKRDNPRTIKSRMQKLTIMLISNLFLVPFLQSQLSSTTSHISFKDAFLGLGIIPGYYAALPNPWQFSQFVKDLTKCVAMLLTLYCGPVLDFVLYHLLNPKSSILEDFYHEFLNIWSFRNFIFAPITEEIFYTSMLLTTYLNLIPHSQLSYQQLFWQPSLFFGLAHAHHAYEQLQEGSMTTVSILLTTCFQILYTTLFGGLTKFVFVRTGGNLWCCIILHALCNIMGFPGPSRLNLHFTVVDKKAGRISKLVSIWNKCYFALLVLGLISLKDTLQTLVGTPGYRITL
Cmpd fluor yeast: compound fluorescence in yeast efflux pump counter-screen. shares compounds with Efflux pump inh. S. cerevisiae AD/pABC3, flow cytometry. fluorescence ratio to DMSO, % at 10 µM. 1,700 compounds, 4% hits. AID 588517;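 active = fluorescence ratio to DMSO above its plate's cutoff, the plate mean ratio plus 5 SD, cut at about 210% in these data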;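 note: unstained yeast with no Nile Red so the signal is compound autofluorescence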
CaMdr1 efflux inh: inhibitors of Candida albicans Mdr1 efflux, confirmation, flow cytometry, singleplex, Cherry Pick1 set; shares compounds with Efflux pump inh; S. cerevisiae AD/CaMDR1, Nile Red efflux; inhibition, % at 10 µM; 1,700 compounds, 1% hits; AID 588518, 2011; in the data active = inhibition above about 26%;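 note: 0% = DMSO vehicle and 100% = reference inhibitor; higher means more Nile Red retained so more efflux inhibition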
Cdr2 pump inh: inhibitors of Candida albicans Cdr2 efflux pump, confirmation, S. cerevisiae AD/CaCDR2, flow cytometry, cherry pick 1, singleplex; AID 588520, 2011; Nile Red retention; 1,700 compounds, 4% hits; shares compounds with Efflux pump inh; Nile Red retention ratio vs DMSO, % at 10 µM; in the data active = Nile Red retention ratio vs DMSO above about 190%;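 note: higher ratio means more blocking of Cdr2 efflux of the dye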
Cdr1 pump inh: inhibitors of Candida albicans Cdr1 efflux pump, confirmation, S. cerevisiae AD/CaCDR1, flow cytometry, cherry pick 1, singleplex; inhibition, % at 10 µM; 1,700 compounds, 1% hits; shares compounds with Efflux pump inh; AID 588522, 2011; Nile Red efflux;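 active = inhibition above the screen-wide mean plus twice its standard deviation, cut at about 32% in these data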
* marks the source's active call; other numbers are inactive results; i = inactive; ? = inconclusive; . = no result shown; ! = a repeat was not active. Rows were chosen to be rich in hits. Some 4.5% of all compounds tested hit in one or more screens of this group.

SMILES | ALR H2O2 inh | HDAC3 inhib | Efflux pump inh | Rtt109 HAT inh | GRK2 inh | Rce1 inhib | Cmpd fluor yeast | CaMdr1 efflux inh | Cdr2 pump inh | Cdr1 pump inh
O=C(CN1CCN(c2ncc(C(F)(F)F)cc2Cl)CC1)N1CCN(c2ncc(C(F)(F)F)cc2Cl)CC1 | . | 0.3 | 0.8* | -4.7 | 0.0 | i | 106.7 | -0.2 | 112.0 | 0.1
CCOc1ccc(S(=O)(=O)N2CCN(C(=O)c3ccncc3)CC2)cc1 | -3.1 | -0.9 | 7.4* | -4.3 | 0.0 | i | 88.7 | -0.2 | 91.1 | -0.2
CCN1/C(=C/C=C/C=C/C=C/c2sc3ccccc3[n+]2CC)Sc2ccccc21 | 11.7 | 6.2 | 0.1 | 1.4 | 22.0 | i | . | . | . | .
Cc1ccc(-c2csc(=S)n2CC(=O)OCC(=O)NC(C)C(C)C)cc1 (centres undefined) | 31.1 | 0.7 | 0.7* | -6.9 | 0.0 | i | 90.7 | -0.2 | 100.7 | -0.1
COc1ccc(S(=O)(=O)Nc2cc(Sc3ncn[nH]3)c(O)cc2C)cc1 | 98.3* | -6.3 | 0.0 | . | 3.0 | . | 104.6 | -0.2 | 95.6 | -0.1
O=C(O)CCN1CCc2ccccc2C1c1ccncc1 (centres undefined) | -7.1 | -2.3 | -0.1 | 8.8 | 0.0 | i | . | . | . | .
O=C(Cn1nc(-c2ccc(F)cc2)ccc1=O)Nc1ccc(C(=O)NC2CC2)cc1 | -3.6 | -5.2 | 0.4* | -5.4 | 0.0 | i | 81.2 | -0.1 | 89.0 | -0.2
O=C(c1cc(COc2ccc(-n3cncn3)cc2)on1)N1CCCC1 | . | -6.2 | 9.9* | -0.8 | 1.0 | i | 104.6 | 0.2 | 106.0 | 0.1
CC(=O)N(CCCNC(=O)c1ccccc1)C(=O)c1ccccc1 | -2.9 | -4.8 | . | -0.8 | . | i | . | . | . | .
Cc1nnc(SCc2cc(=O)[nH]c(Nc3nc(C)c4cc(C)c(C)cc4n3)n2)s1 | 8.7 | -2.5 | 1.6* | -1.9 | 0.0 | i | 106.2 | 0.1 | 101.8 | -0.1
CCC(NC(=O)c1cc(COc2ccc(OC)cc2Cl)on1)c1ccncc1 (centres undefined) | -4.2 | 4.7 | -0.1 | -7.8 | 0.0 | i | 82.2 | 0.0 | 93.2 | -0.4
CC(C)c1ccccc1-n1c(SCc2cc(=O)oc3ccc4ccccc4c23)nnc1-c1cccnc1 | -9.1 | 9.0 | 15.2* | -12.8 | 3.0 | i | 103.1 | -0.2 | 98.5 | 0.0
COCCN(C(=O)CSc1nc2ccccc2s1)c1c(N)n(Cc2ccccc2)c(=O)[nH]c1=O | . | . | . | 12.1 | . | . | . | . | . | .
CCOc1ccc(/C=N/NC(=O)c2ccccc2O)cc1CN1CC2CC(C1)c1cccc(=O)n1C2 (centres undefined) | 15.3 | -7.9 | 0.8* | 2.4 | 1.0 | . | 85.5 | -0.3 | 103.8 | -0.2
COc1cc(/C(C#N)=C/c2cccc3ccccc23)c([N+](=O)[O-])cc1OC | -8.9 | -3.0 | 5.5* | 6.1 | 0.0 | i | 101.4 | -0.3 | 91.4 | -0.1
CC(C)(Cc1ccc(O)cc1)NC(=O)CC(=O)N/N=C/c1ccc(Cl)cc1 | 15.8 | 4.4 | 0.2 | 5.7 | 0.0 | . | . | . | . | .
Cc1ccc(C)c(Cn2nnc3c(=O)[nH]c(C4CCN(S(=O)(=O)c5ccc(S(=O)(=O)NC6CC6)cc5)CC4)nc32)c1 | -11.7 | -2.3 | 3.1* | 15.5 | 2.0 | i | 99.0 | -0.2 | 105.1 | 0.0
CCCCCCN(C(=O)CCCCCN1C(=O)NC(c2ccc([N+](=O)[O-])cc2)C(C(=O)OCc2ccccc2)=C1C)C(C(=O)NCCCC)C1CCCCC1 (centres undefined) | . | . | 0.2 | -2.9 | 1.0 | . | . | . | . | .
COc1ccc(-n2ncc3c2CC(C)(C)CC3NC(=O)c2cn[nH]c2)cc1 (centres undefined) | -3.2 | 5.5 | -0.3 | 8.8 | 1.0 | i | 97.0 | -0.3 | 82.4 | -0.3
COc1ccc(-c2nc(NC(=O)c3nc4nccc(C)n4n3)sc2C)cc1 | . | 1.1 | 1.0* | -3.1 | 0.0 | i | 95.3 | -0.2 | 116.2 | 0.1
Cc1nnc(N/N=C/c2cc([N+](=O)[O-])c(N3CCC(C)CC3)cc2N2CCC(C)CC2)n1N | -25.0 | -8.6 | 7.2* | 3.4 | 0.0 | i | 107.2 | 0.0 | 107.2 | 0.0
Cc1ccc(/C=N/Nc2nc(C)cc(C)n2)cc1 | -10.9 | -7.6 | 0.1 | 1.6 | 0.0 | i | . | . | . | .
CS(=O)(=O)N(CC(=O)N1CCCCCC1)c1cccc(F)c1 | -24.0 | -21.4 | 0.0 | -2.4 | 1.0 | i | . | . | . | .
O=C(NCCCN1CCOCC1)/C(=C/c1cccnc1)NC(=O)c1ccccc1 | -2.9 | -4.4 | -0.1 | 0.9 | 0.0 | i | . | . | . | .
O=C(O)CN1C(=O)/C(=C\c2ccccc2OCc2ccc(F)cc2)SC1=S | 11.6 | 4.1 | 0.1 | -0.3 | 3.0 | i | . | . | . | .
SMILES | ALR H2O2 inh | HDAC3 inhib | Efflux pump inh | Rtt109 HAT inh | GRK2 inh | Rce1 inhib | Cmpd fluor yeast | CaMdr1 efflux inh | Cdr2 pump inh | Cdr1 pump inh
COc1c(C)cc(Br)cc1C(=O)Nc1ccccc1N1CCN(C(=O)c2ccccc2)CC1 | 2.4 | 1.1 | 1.0* | -7.4 | 2.0 | i | 105.6 | -0.4 | 94.0 | -0.1
Cc1occc1C(=O)N(C)CC1CCCN(CCc2ccccc2F)C1 (centres undefined) | -11.1 | -3.1 | 5.0* | -7.2 | 2.0 | i | 112.7 | 0.0 | 89.3 | 0.1
COc1ccc(N)cc1C#N | -64.0 | 3.8 | 0.7* | -8.8 | 4.0 | i | 100.2 | -0.1 | 107.8 | 0.0
O=C(NCCN1CCCC1)C(c1ccccc1)c1ccccc1 | -10.7 | -2.1 | -0.1 | 1.7 | 0.0 | i | . | . | . | .
COc1ccccc1-n1cnnc1SCc1csc(-c2ccccc2)n1 | -12.7 | 2.6 | 0.1 | 9.1 | 4.0 | . | . | . | . | .
CC(=O)NCCOc1nc(N(C)C)nc(N2CCOCC2)n1 | 3.2 | 7.3 | 0.5* | 0.6 | 0.0 | i | 95.0 | 0.1 | 112.2 | 0.0
COc1cccc(C(=O)N2CCN(C(=O)COc3ccc4ccccc4c3)CC2)c1 | -16.0 | -7.5 | 0.0 | 6.6 | 3.0 | i | . | . | . | .
Cc1nc(-c2ccc(S(=O)(=O)NCc3cccnc3)s2)cs1 | -10.6 | 2.8 | 0.0 | 5.7 | 0.0 | i | . | . | . | .
Cc1onc(-c2ccccc2)c1C(O)c1ccc(F)cc1 (centres undefined) | -3.6 | 3.5 | 0.0 | -2.1 | 2.0 | i | . | . | . | .
Cc1cccc(C(C)C)c1NC(=O)Cc1ccc(S(=O)(=O)N2CCOCC2)s1 | -2.1 | 0.8 | 0.5* | 2.3 | 5.0 | i | 285.2* | 0.9 | 112.3 | 0.3

Screening results as filed in PubChem.
